Screening data as filed in PubChem.
Luc counter: Counterscreen for Luciferase (Kinase-Glo TM) Inhibition; Kinase-Glo luciferase, ATP luminescence, 8 min; Potency, µM (doses to about 38.3 µM), most hits filed as inhibitors; AID 1379, 2008; 200,000 compounds, 0.28% hits; note: nearly all actives have a fitted effect of over 60% in size
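Compound is pinned into ATP-containing buffer (10 uM ATP, imidazole pH 7.2, 7 mM MgCl2). Kinase-Glo luciferase reagent is then added. Light output is recorded following an 8-min room-temperature incubation.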
NPC1 promoter act: qHTS Assay for NPC1 Promoter Activators; Huh7 NPC1 promoter luciferase reporter, 24 h; Potency, µM (highest dose often 9.22 µM), usual class: activators; 320,000 compounds, 2.4% hits; AID 485313, 2010; note: nearly all actives have a fitted effect of over 60% in size
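Luminescence from an NPC1 promoter-driven luciferase reporter in stably transfected Huh7 cells was measured after 24 h compound treatment at 37 °C, followed by 10 min ambient incubation with luciferase detection reagent.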
SMN2 splice enh: qHTS Assay for Enhancers of SMN2 Splice Variant Expression; AID 1458, 2008; Potency, µM (series often up to 46.1 µM), hits mostly activators; HEK293 SMN2-luciferase splicing reporter, luminescence, 30-36 h; 210,000 compounds, 2.8% hits; note: nearly all actives have a fitted effect of over 55% in size
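qHTS luciferase splicing reporter: luminescence rises when SMN2 exon 7 is included in transfected HEK293 cells. Compound exposure lasted 30-36 h at 37C, with 4.5 mM final sodium butyrate as control, followed by a ONE-Glo read.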
ELG1 genotoxic: qHTS screen for small molecules that induce genotoxicity in human embryonic kidney (HEK293T) cells expressing luciferase-tagged ELG1 | HEK293T ELG1-luciferase reporter, luminescence, 16 h | 330,000 compounds, 1.3% hits | Potency, µM (series often up to 46 µM), usual class: activators; note: nearly all actives have a fitted effect of over 60% in size
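Reporter readout depends on ELG1 protein level, which increases with genetic stress. After 16 hr compound exposure at 37 °C, luciferase activity was quantified using ONE-Glo.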
Rab9 prom act: qHTS Assay for Rab9 Promoter Activators; Huh7 Rab9 promoter-luciferase reporter, luminescence, 24 h; Potency, µM (highest dose often 9.22 µM), actives largely listed as activators; 320,000 compounds, 2.8% hits; AID 485297, 2010; note: nearly all actives have a fitted effect of over 60% in size
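Promoter activation is measured as luciferase luminescence in Huh7 cells stably transfected with a Rab9 promoter–luciferase construct, following 24 h compound exposure at 37 °C and 10 min reagent incubation at ambient temperature.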
FLuc modulator: qHTS profiling assay for firefly luciferase inhibitor/activator using purifed enzyme and Km concentrations of substrates (counterscreen for miR-21 project); Luciferin 4-monooxygenase (Photinus pyralis), P08659; purified FLuc, Km substrates, luminescence inhibition; Potency, µM (series often up to 57.5 µM), most hits filed as inhibitors; 360,000 compounds, 6.9% hits; note: nearly all actives have a fitted effect of over 55% in size
Target sequence (P08659 whole entry, looked up): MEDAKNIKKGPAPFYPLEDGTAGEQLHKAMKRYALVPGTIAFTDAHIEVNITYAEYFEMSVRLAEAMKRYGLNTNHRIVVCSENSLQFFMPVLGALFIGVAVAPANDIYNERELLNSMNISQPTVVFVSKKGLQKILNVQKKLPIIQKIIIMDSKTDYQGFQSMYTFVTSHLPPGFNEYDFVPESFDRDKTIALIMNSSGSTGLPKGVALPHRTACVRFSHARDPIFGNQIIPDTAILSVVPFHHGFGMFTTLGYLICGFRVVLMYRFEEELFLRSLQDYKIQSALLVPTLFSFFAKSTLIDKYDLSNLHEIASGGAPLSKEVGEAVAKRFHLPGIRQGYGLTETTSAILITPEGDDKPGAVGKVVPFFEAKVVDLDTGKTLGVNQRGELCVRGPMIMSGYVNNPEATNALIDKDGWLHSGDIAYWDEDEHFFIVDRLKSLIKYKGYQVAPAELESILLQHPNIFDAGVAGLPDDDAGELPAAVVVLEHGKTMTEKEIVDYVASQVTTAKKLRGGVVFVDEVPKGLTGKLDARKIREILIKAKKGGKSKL
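Biochemical qHTS of compounds, final roughly 60 µM downward over six points, against 10 nM purified firefly luciferase using Km concentrations of substrates (10 uM D-luciferin, 10 uM ATP) in Tris acetate pH 7.5 buffer; luminescence output.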
Numbers stand for hits; – = inactive; ? = inconclusive; · = no result shown; [ ] = another dose, or the depositor's remark. A selection: hits, their analogues and other compounds. The true share with any hit is near 7.5%. Calls come from the whole dose curve; as a rule, active = well fitted curve in the direction sought with a large enough effect; inconclusive = small, poorly fitted or top-dose-only effect, or another doubt; inactive = no such curve, though single readings can be large; an effect the other way counts as inactive or inconclusive.

SMILES | Luc counter | NPC1 promoter act | SMN2 splice enh | ELG1 genotoxic | Rab9 prom act | FLuc modulator
O=C(CCCn1c(=O)c2cccn2c2ccccc21)Nc1cccc(Cl)c1 | · | · | · | · | · | 12µM
Nc1ccc(C(=O)Nc2ccc(OC(F)(F)C(F)F)c(NC(=O)c3ccc(N)cc3)c2)cc1 | · | – | · | – | – | 21.3µM
O=C(Nc1cccc2nsnc12)c1ccc(F)cc1 | – | – | ? | – | – | ?
CC(C)(C)c1ccc(Cn2ccc(-c3ccc4c(c3)OCO4)n2)cc1 | – | – | – | – | – | 27µM
Cc1csc(NC(=O)CSc2nc(C(C)C)nc3ccccc23)n1 | · | – | · | – | – | –
CC(C)(C)OC(=O)NC(CNCc1ccccc1)Cc1ccccc1 (centres undefined) | · | – | · | – | – | –
Cc1cc(C)n(C(=O)CNC(=O)Cc2ccccc2)n1 | – | – | – | – | – | –
O=C(Nc1nsc(-c2ccccc2)n1)c1ccc(F)cc1 | – | 3.55µM | ? | ? | 2.24µM | 9.53µM
CCNC(=S)NNC(=O)c1cc(-c2ccc(OCC)cc2)nc2ccccc12 | 1µM | ? | – | – | ? | 0.024µM
Cc1ccc(CN(C(=O)c2ccc([N+](=O)[O-])cc2)C2CCS(=O)(=O)C2)o1 (centres undefined) | · | – | · | – | – | –
Cc1cc(=O)oc2cc(OCC(=O)NC3(C#N)CCCCC3)c(Cl)cc12 | · | – | · | – | – | –
COc1ccc(OC)c(S(=O)(=O)Nc2cccc(-c3ccc(N4CCCCC4)nn3)c2)c1 | · | · | · | · | · | 6µM
Cc1cc2c(cc1Cl)C(c1ccccc1C)CC(=O)O2 (centres undefined) | – | · | · | · | · | ·
Cc1noc(C)c1COC(=O)CNC(=O)c1cccc(F)c1 | – | – | – | – | – | –
CCc1ccc(CNC(=O)Cn2nc(C)c3nn(-c4ccc(Cl)cc4)c(C)c3c2=O)cc1 | · | · | · | · | · | –
CCc1ccc2oc(-c3cccc(NC(=O)C(C)(C)Oc4ccc(Br)cc4)c3)nc2c1 | · | · | 5.01µM | · | · | 2.13µM
COC(=O)c1ccc(CSc2nnc(Nc3cccc(OC)c3)s2)o1 | – | – | – | – | – | ?
COc1ccc([C@H]2CC(=O)C=C(c3cc(C=O)ccc3OC)C2)cc1 | · | – | · | – | – | –
Cc1ccc(C(=O)NCc2ccc(F)cc2)cc1NC(=O)c1nsc2ccccc12 | · | · | · | · | · | –
CCOc1cc(/C=C2\C(=O)ON=C2c2ccccc2)cc(Br)c1O | · | – | · | ? | – | 9.53µM
O=C(Nc1ccc(Oc2cccnc2)cc1)C1CCN(Cc2ccccc2F)CC1 | · | – | · | – | – | –
CCN(CC)CCCNC(=O)c1nn(C)c2c1CSc1ccccc1-2 | · | · | · | · | · | –
CC(C)C(NC(=S)Nc1ccccc1)C(=O)O (centres undefined) | – | – | 3.2µM | – | – | –
Cc1cccc(C(=O)Nc2sc3c(c2C(=O)NC(C)C)CCCC3)c1 | · | · | – | · | · | –
O=C(/C=C/c1cn(CC(O)CN2CCCCCC2)c2ccccc12)c1ccccc1 (centres undefined) | · | · | – | · | · | –
SMILES | Luc counter | NPC1 promoter act | SMN2 splice enh | ELG1 genotoxic | Rab9 prom act | FLuc modulator
Fc1ccccc1Nc1nc2c(s1)CCc1ccccc1-2 | – | ? | ? | 8.2µM | 3.2µM | 1.9µM
Cc1ccc(Nc2nc(=O)c3cccnc3s2)cc1 | – | 3.16µM | – | ? | 2.51µM | 12µM
O=C1COc2ccc(C(=O)COC(=O)c3ccc([N+](=O)[O-])cc3Cl)cc2N1 | · | – | · | – | – | –
Cc1cc(OC(=O)c2cccs2)ccc1C(C)C | – | – | – | – | – | 3.01µM
COc1ccc(N=c2ssnc2Cl)cc1 | – | – | – | – | – | ?
CCOC(=O)CC(=O)CSc1nc2c(cc1C#N)CCC2 | – | – | – | – | – | 13.5µM
CC(=O)Nc1nonc1NC(=O)COc1ccccc1 | – | – | – | – | – | –
O=C(CNC(=O)c1ccccc1Cl)OCC(=O)N1CCc2ccccc21 | – | – | – | ? | – | 13µM
CC1=NN(c2ccccc2)C(=O)C1N=Nc1ccc(N)cc1 (centres undefined) | – | – | – | – | – | ?
Cc1nc(/N=C(\N)NC(=O)c2ccccc2)nc2ccccc12 | – | – | 18µM | – | ? | ?
COc1ccc(N=Nc2n(C)c3ccccc3[n+]2C)cc1 | · | 0.71µM | · | 0.92µM | ? | 0.076µM
COc1cc(-c2noc(-c3ccc(N4CCCCC4)c([N+](=O)[O-])c3)n2)cc(OC)c1OC | · | · | · | · | · | 17µM
CCC1CN(C(=O)N2CCC(C(=O)N3CCN(c4cc(C)ccc4C)CC3)CC2)c2ccccc2O1 (centres undefined) | · | · | · | · | · | 1.9µM
Cc1cccc2nc(CSCc3ccco3)cn12 | – | 1.1µM | 11µM | ? | 2.2µM | 7.6µM
CN(C)S(=O)(=O)NC(=O)C1=C(N2CCCC2)COC1=O | · | · | · | – | · | ·
COc1cccc(-c2nn(-c3ccccc3)cc2/C=C\C(=O)c2cccs2)c1 | – | – | – | – | – | 7.6µM
CS(=O)(=O)N1CCN(c2ccc(NC(=O)c3ccc([N+](=O)[O-])o3)cc2)CC1 | · | ? | · | ? | 2.2µM | –
COc1ccc(-c2nnc(SCc3ccc(C(=O)O)cc3)n2C)cc1OC | · | – | · | – | – | –
COc1cccc(Nc2nnc(SCC3CCCCO3)s2)c1 (centres undefined) | – | – | – | – | – | 12µM
O=C1CSC(c2ccc([N+](=O)[O-])cc2)N1Cc1ccccc1 (centres undefined) | · | – | · | – | – | –
CC(=O)c1ccc(NC(=O)c2cnsn2)cc1 | – | 2µM | · | ? | 1µM | 12µM
Clc1ccc(-c2nc(-c3cc4cc(Cl)ccc4o3)cs2)cc1 | · | – | · | – | – | –
O=C(O)c1cc(C2CC2)nc2ccccc12 | – | – | – | – | – | –
CCN1CCN(C(=O)/C=C/c2ccc(C)cc2)CC1 | · | – | · | – | – | –
CCOc1ccc(-c2nnc(-c3ccccc3)o2)cc1 | – | 1.6µM | 0.56µM | ? | 0.71µM | 1.1µM
O=C(NCc1ccccc1F)c1ccc2c(c1)OCO2 | – | – | – | ? | – | ?
Cc1ccccc1C(=O)Nc1ccc(C(=O)N/N=C/c2ccncc2)cc1 | – | – | – | – | – | –
Cc1ccc(-c2ccc(SCC(=O)N3CCCc4ccccc43)nn2)cc1 | – | – | – | – | – | 8.5µM
